Paper PMC5913336, “True equilibrium measurement of transcription factor-DNA binding affinities using automated polarization microscopy”

Each sequence was assayed against Gsc (Drosophila melanogaster, UniProt P54366 267-356) (assay: FP; 33 mM phosphate pH 7.0, 90 mM NaCl, 0.01% Tween 20, 0.1 mM DTT, 0.5% agarose; room temperature). Details: tags: N-GST (pGEX-6P-1, kept); dsDNA, one strand shown.
Gsc, sequence (P54366 267-356): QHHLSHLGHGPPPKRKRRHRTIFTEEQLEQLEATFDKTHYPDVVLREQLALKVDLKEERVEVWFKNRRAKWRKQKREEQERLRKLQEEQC
With AATTAATCTGAT the binding signal was 1.95 Kd / Kd of best base at the position.
In the case of AATCAATCCGAT, the binding signal is reported as 23.5 Kd / Kd of best base at the position.
For ACTTAATCCGAT, the binding signal was 10.4 Kd / Kd of best base at the position.
For AATTAATCCGAT, the Kd was about 3.8 nM.
For GATTAATCCGAT, the binding signal was 1.37 Kd / Kd of best base at the position.
For AATAAATCCGAT, the binding signal was 8.9 Kd / Kd of best base at the position.
With AATTAATCCGCT the binding signal was 3.18 Kd / Kd of best base at the position.
AACTAATCCGAT was tested, and the binding signal was 2.52 Kd / Kd of best base at the position.
AATTAATGCGAT was tested, and the binding signal was 9.37 Kd / Kd of best base at the position.
AATTAAGCCGAT was tested, and the binding signal was 4.74 Kd / Kd of best base at the position.
For AATTAATCCGTT, the binding signal was 1.04 Kd / Kd of best base at the position.
In the case of AATTCATCCGAT, the binding signal is reported as 36.4 Kd / Kd of best base at the position.
AATTGATCCGAT was tested, and the binding signal was 12.6 Kd / Kd of best base at the position.
With AGTTAATCCGAT the binding signal was 4.01 Kd / Kd of best base at the position.
AATTAATCCAAT was tested, and the binding signal was 1.29 Kd / Kd of best base at the position.
CATTAATCCGAT was tested, and the binding signal was 4.41 Kd / Kd of best base at the position.
For AATTAACCCGAT, the binding signal was 13.1 Kd / Kd of best base at the position.
AATTTATCCGAT was tested, and the binding signal was 12.6 Kd / Kd of best base at the position.
For AATTAATCCGGT, the binding signal was 1.99 Kd / Kd of best base at the position.
For AATTAATCCGAA, the binding signal was 1.15 Kd / Kd of best base at the position.
With AATTACTCCGAT the binding signal was 24.4 Kd / Kd of best base at the position.
For AATTAATCAGAT, the binding signal was 1.75 Kd / Kd of best base at the position.
AATTAGTCCGAT was tested, and the binding signal was 10.6 Kd / Kd of best base at the position.
With AATTAATCGGAT the binding signal was 3.62 Kd / Kd of best base at the position.
TATTAATCCGAT was tested, and the binding signal was 2.48 Kd / Kd of best base at the position.
With AATTAATTCGAT the binding signal was 3.3 Kd / Kd of best base at the position.
In the case of ATTTAATCCGAT, the binding signal is reported as 3.67 Kd / Kd of best base at the position.
With AAATAATCCGAT the binding signal was 4.25 Kd / Kd of best base at the position.
AATGAATCCGAT was tested, and the binding signal was 42.9 Kd / Kd of best base at the position.
With AATTAATCCGAG the binding signal was 1.56 Kd / Kd of best base at the position.
In the case of AATTATTCCGAT, the binding signal is reported as 24.5 Kd / Kd of best base at the position.
In the case of AAGTAATCCGAT, the binding signal is reported as 4.46 Kd / Kd of best base at the position.
In the case of AATTAAACCGAT, the binding signal is reported as 9.22 Kd / Kd of best base at the position.
With AATTAATACGAT the binding signal was 9.77 Kd / Kd of best base at the position.
With AATTAATCCTAT the binding signal was 2.32 Kd / Kd of best base at the position.
AATTAATCCGAC was tested, and the binding signal was 1.04 Kd / Kd of best base at the position.

What follows are sequences tested against T1, Optix (Drosophila melanogaster, UniProt Q95RW8 139-229) in the same assay as above. Details: tags: N-GST (pGEX-6P-1, kept); dsDNA, one strand shown.
T1 sequence: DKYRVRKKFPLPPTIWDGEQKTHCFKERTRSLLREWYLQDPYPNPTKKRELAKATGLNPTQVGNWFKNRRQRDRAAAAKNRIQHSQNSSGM
With AGAGTGATTGCT the binding signal was 49 Kd / Kd of best base at the position.
In the case of AGAGTGCTAGCT, the binding signal is reported as 95.1 Kd / Kd of best base at the position.
AGACTGATAGCT was tested, and the binding signal was 1.06 Kd / Kd of best base at the position.
In the case of AGAGTGATAGTT, the binding signal is reported as 5.68 Kd / Kd of best base at the position.
